# BAZ2B block – qHTS Assay for Inhibitors of BAZ2B | Bromodomain adjacent to zinc finger domain protein 2B (Homo sapiens), Q9UIF8 | AlphaScreen BAZ2B-H3K14Ac peptide displacement | Potency, µM (titrated, usually from 114 µM), without a hit: at the highest dose activity change, negative = inhibition, most hits filed as inhibitors | actives 4.4% (n = 360,000) | AID 504333, 2011; note: % is set by controls: 0 for no effect and ±100 for the full control effect; nearly all actives have a fitted effect of over 60% in size
#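 BAZ2B 50 nM plus b-H3(5-23)K14Ac 50 nM, PBS pH 7.4/0.01% Tween-20, 30 min RT; compound added (max 110 uM), 30 min RT; streptavidin donor/Ni-chelate acceptor beads 10 ug/mL final, 20 min dark; AlphaScreen read.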
# HP1b binding inh – HTS for Inhibitors of HP1-beta Chromodomain Interactions with Methylated Histone Tails; Chromobox protein homolog 1 (Homo sapiens), P83916; AlphaScreen HP1-beta / biotin-H3K9me3 peptide binding; Potency, µM (series often up to 114 µM), inactives show at the highest dose activity change, negative = inhibition, most hits filed as inhibitors; actives 0.56% (n = 390,000); note: nearly all actives have a fitted effect of over 70% in size
#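 Compound inhibition of the preformed complex between 50 nM HP1-beta and 50 nM biotinylated H3K9me3 peptide was read by AlphaScreen. Buffer was PBS pH 7.4 with 0.01% Tween-20. Incubations ran 30 min at room temperature, with 10 ug/mL donor/acceptor beads.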
# JMJD2A Tudor inh – qHTS Assay for Inhibitors of JMJD2A-Tudor Domain; AlphaScreen JMJD2A-Tudor / H3K4me3 peptide binding; Potency, µM (series often up to 114 µM), for the others: top-dose activity change, negative = inhibition, hits mostly inhibitors; actives 4.4% (n = 390,000); Lysine-specific demethylase 4A (Homo sapiens), O75164; note: % is set by controls: 0 for no effect and ±100 for the full control effect; nearly all actives have a fitted effect of over 50% in size
# L3MBTL1 inh – qHTS Assay for the Inhibitors of L3MBTL1. AlphaScreen L3MBTL1–H3K9me1 peptide binding. Potency, µM (highest dose often 57.1 µM), inactives show at the top dose activity, negative = inhibition, usual class: inhibitors. actives 0.66% (n = 230,000). Lethal(3)malignant brain tumor-like protein 1 (Homo sapiens), Q9Y468; note: % is set by controls: 0 for no effect and ±100 for the full control effect; nearly all actives have a fitted effect of over 60% in size
#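 L3MBTL1 50 nM + b-AHA-H3(1-15)K9me1 75 nM, 30 min RT; compound added, 30 min RT; streptavidin donor/Ni-chelate acceptor beads 10 ug/mL each final, 30 min RT dark; AlphaScreen read.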
# VDR inhibitor – Inhibitors of the vitamin D receptor (VDR): qHTS. Vitamin D3 receptor (Homo sapiens), P11473. VDR-SRC2-3 peptide fluorescence polarization, 2 h. Potency, µM, for the others: max response, negative = inhibition, actives largely listed as inhibitors. actives 0.93% (n = 400,000); note: % is set by controls: 0 for no effect and ±100 for the full control effect
#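 Reagent solutions, kept cold and dark, are dispensed first; compounds are then pinned in at 23 nl, plates briefly spun, and incubated 2 h at ambient temperature. Inhibition of VDR–SRC2-3 peptide binding is read by fluorescence polarization.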
# PLK1 PBD block – qHTS for Inhibitors of PLK1-PDB (polo-like kinase 1 - polo-box domain): Primary Screen | Serine/threonine-protein kinase PLK1 (Homo sapiens), P53350 | Plk1 PBD binding of FITC phosphopeptide, fluorescence polarization | Potency, µM, inactives show max response, negative = inhibition, actives largely listed as inhibitors | actives 2.8% (n = 360,000); note: series mostly up to about 57 µM; % is set by controls: 0 for no effect and ±100 for the full control effect; nearly all actives have a fitted effect of over 65% in size
# The depositor's hits bear a star; ? = inconclusive; / = not tested or not shown; [ ] = remark or other dose. Shown are actives, neighbours in structure and some others; about 6.9% of the full set was active somewhere. Calls come from the whole dose curve; as a rule, active = well fitted curve in the direction sought with a large enough effect; inconclusive = small, poorly fitted or top-dose-only effect, or another doubt; inactive = no such curve, though single readings can be large; an effect the other way counts as inactive or inconclusive. Potency is the fitted concentration of half-maximal effect.
SMILES,BAZ2B block,HP1b binding inh,JMJD2A Tudor inh,L3MBTL1 inh,VDR inhibitor,PLK1 PBD block
CC1=C(C(=O)OCc2ccccc2)C(c2ccc(-c3ccccc3)cc2)NC(=O)N1CCCCCC(=O)O (stereo unspecified),50µM*,9%,?,-1%,-5%,?
COc1ccc(C(=O)Nc2ccc(S(=O)(=O)NC(C)=O)cc2)cc1[N+](=O)[O-],-15%,29%,-18%,2%,-16%,-9%
COc1ccc(C(=O)NC(=S)Nc2nnn(C)n2)cc1,50µM*,-37%,32µM*,4%,-3%,?
CCn1c(C(=O)N2CCC(C(=O)N3CCN(c4cccc(C)c4C)CC3)CC2)cc2sccc21,22µM*,-12%,?,/,-1%,/
O=c1[nH]nc(N/N=C/c2ccc(Cl)cc2Cl)c(=O)[nH]1,-10%,-20%,-27%[11.4 µM],0%,?,24µM*
N#C/C(=C\c1ccc(Cl)cc1)c1nc(-c2cc3ccccc3oc2=O)cs1,3%,48%,-2%,/,-6%,/
Cc1cc2c(s1)c1cnn(Cc3cc(F)cc(F)c3)c(=O)c1n2C,/,/,-9%,/,/,/
COc1ccc(N2CCN(CCC3Oc4cc([N+](=O)[O-])ccc4NC3=O)CC2)cc1 (stereo unspecified),28µM*,?,?,-21%,3%,-9%
Cc1ccc(S(=O)c2ccc(NC(=O)C3CC3)cc2C#N)cc1 (stereo unspecified),-1%,-18%,14µM*,25%,71µM*,11µM*
COc1ccc(NC(=O)c2ccc3[nH]c(C)cc(=O)c3c2)cc1,-8%,36%,-10%,/,3%,/
O=C(Nc1ccc2nc3n(c(=O)c2c1)CCCCC3)c1c(F)ccc([N+](=O)[O-])c1F,-14%,-16%[57 µM],-25%,/,?,24µM*
Cc1ccccc1NC(=O)Cn1nnc(C(=O)NCc2ccco2)c1N,-3%,-15%,-16%,2%,-25%,27µM*
CSc1ncnc2c1ncn2CCCN1CCN(C(=O)C2CC2)CC1,/,/,/,/,/,1%
COc1ccc(/C=N/Nc2nc(-c3ccc(C)cc3)c(NC(C)=O)s2)cc1OC,?,?,-33%,-5%,4%,-9%
COc1ccccc1/C=C1\N=C(C(C)(C)C)OC1=O,40%,?,50µM*,/,3%,-20%
COc1ccccc1N1CCN(/N=C/C=C/c2ccccc2[N+](=O)[O-])CC1,11µM*,?,20µM*,?,-19%,6%
CCN1c2ccccc2-c2nc(SCC(=O)NCc3ccccc3)ncc2S1(=O)=O,0%,29%,-1%,/,19%,/
Cc1cc(C(=O)NC(Cc2c[nH]c3ccccc23)C(=O)O)c(C)o1 (stereo unspecified),-6%,28%,7%,4%[2.29 µM],-6%,0%
Nc1ncnc2c1ncn2[C@@H]1O[C@H](CNS(=O)(=O)c2cc(S(=O)(=O)c3ccccc3)cs2)[C@@H](O)[C@H]1O,/,58%,-6%,5%,1%,-3%
O=C(COC(=O)CNC(=O)C1CCCCC1)Nc1cc(C(F)(F)F)ccc1Cl,-5%,10%,-5%,2%,?,/
COc1cc(/C=N\Nc2nc(-c3ccc(C)cc3)c(NC(C)=O)s2)ccc1O,40µM*,28µM*,-27%[11.4 µM],-12%,?,?
CCOC(=O)O[C@@H](C)OC(=O)[C@@H]1N2C(=O)[C@@H](NC(=O)[C@@H](N)c3ccccc3)[C@H]2SC1(C)C,/,/,/,/,-1%,/
COc1ccccc1Nc1nc(N)nc(CSC(=S)N2CCCCC2C)n1 (stereo unspecified),-27%,-1%,-28%,-3%,-4%,-12%
CN(C)S(=O)(=O)N1CCC(Oc2cccc(C(=O)NC3CCCCC3)c2)CC1,1%,?,?,/,?,15µM*
CC(O)CNC(=O)C(=O)Nc1c2c(nn1-c1ccc(Cl)cc1)CSC2 (stereo unspecified),0%,-11%,-17%,/,8%,/
SMILES,BAZ2B block,HP1b binding inh,JMJD2A Tudor inh,L3MBTL1 inh,VDR inhibitor,PLK1 PBD block
Cc1ccc(S(=O)(=O)NCc2ccccc2)cc1C(=O)N(C)Cc1ccc(F)cc1,0%,14%,-17%,/,-22%,-17%
O=C(NC(=S)NCCC1=CCCCC1)c1ccccc1Br,50µM*,20%,-6%,2%,-20%,?
CC(C)C1O/C(=N/C(=O)Nc2ccc(Cl)c(Cl)c2)NC1=O (stereo unspecified),-2%,32%,-7%,-7%,7%,-2%
CCOc1ccc(NC(=O)NCCCn2c(C)nc3cc(C)c(C)cc32)cc1,3%,5%,-25%,/,-11%,-7%
Cc1cc(C)cc(NC(=O)c2cccc(NC(=O)c3ccco3)c2)c1,/,42%,-27%,/,-13%,-4%
O=C(CN1CCCCCC1)Nc1ccc(F)c(F)c1,50µM*,?,8.9µM*,-6%,-7%,-1%
COc1cccc(C(=O)Nc2sc3c(c2C(=O)O)CCCC3)c1,-17%,3%,-16%,/,-15%,-20%
COc1cc(CNCc2ccc(SC)cc2)cc(OC)c1,?,?,1.4µM*,-8%,-12%,-2%
CC(C)Oc1ccc(C(=O)N(Cc2ccco2)c2ccccn2)cc1,-22%,36%,-14%,/,4%,/
COc1cccc(C=C2Cc3ccccc3C2=O)c1,/,/,/,/,/,-3%
C=CCn1c(CNS(=O)(=O)c2ccc(F)cc2)n[nH]c1=S,-3%,51%,13µM*,/,-1%,0%
CCCCC[C@@H]1C=C(C(=O)O)[C@H](c2ccc(CC)cc2)N1S(=O)(=O)c1ccc(C)cc1,/,35%,-26%,2%,-6%,27µM*
CN(C)c1ccc(C=C2C=Cc3ccccc32)cc1,/,?,14µM*,/,15%,4%
Cc1ccc(-c2nc3cc(C(C)C)ccc3o2)cc1NC(=O)c1cc([N+](=O)[O-])ccc1N1CCOCC1,89µM*,26%,-19%,/,-15%,/
COC(=O)c1c(NC(=O)Cn2nc(C(F)F)cc2C(F)F)sc(C)c1C,3%,-23%,-21%,2%,-15%,15µM*

# Source: PubChem BioAssay
